PubChem BioAssay AID1159554 (Broad Institute, 2015)
The campaign covered roughly 94,000 compounds. About 2,100 (2.2%) were called active. Rule as the data show it: active = activity change below about -80%; inconclusive = no clear call, values can overlap the other calls; inactive = above that. The list comes from a sample in which actives are over-represented; it also holds similar structures and randomly drawn compounds.

Experiment: P. falciparum Dd2 growth inhibitors, primary screen, SYBR Green fluorescence, single dose replicates (AID 1159554)
Conditions: 72 h, at 10 µM, active compounds read low
With CC(C)NC(=O)N1[C@@H]2CN(C(=O)Nc3ccc(F)cc3)c3ccccc3[C@@H]2[C@@H]1CO the activity change was 18.6% (inactive). With CCCNC(=O)N1C[C@H]2[C@@H](c3ccccc31)[C@@H](CO)N2C(=O)NCCC the activity change was -1.9% (inactive). In the case of CCC(=O)N1C[C@H]2[C@@H](c3ccccc31)[C@H](CO)N2Cc1ccccc1F, the activity change is reported as 0.398% (inactive). With CNC[C@@H]1OCCCC[C@H](C)Oc2ccc(NC(=O)Nc3ccccc3)cc2C(=O)N([C@H](C)CO)C[C@H]1C the activity change was 31% (inactive). In the case of COc1ccc(NC(=O)Nc2ccc3c(c2)C(=O)N([C@H](C)CO)C[C@@H](C)[C@H](CN(C)CC2CCCCC2)OCCCC[C@@H](C)O3)cc1, the activity change is reported as -85.2% (active). In the case of C[C@H]1CN([C@@H](C)CO)C(=O)c2cccc(NC(=O)CCCCCC(=O)Nc3ccccc3N)c2O[C@@H]1CN(C)S(=O)(=O)c1cn(C)cn1, the activity change is reported as 22.6% (inactive). For COc1ccc2c3c([nH]c2c1)[C@@H](CO)N(Cc1ccccc1)CC31CCN(Cc2cncnc2)CC1, the activity change was -91.1% (active). In the case of CCCNC(=O)[C@@H]1[C@@H](CO)[C@@H]2Cn3c(ccc(-c4cccc(OC)c4)c3=O)[C@H]1N2C(=O)NCCC, the activity change is reported as 8.98% (inactive). For CCCNC(=O)N(C)C[C@H]1Oc2cc(-c3ccncc3)ccc2S(=O)(=O)N([C@H](C)CO)C[C@H]1C, the activity change was 70.9% (inactive). For CC(C)NC(=O)Nc1ccc2c(c1)CC(=O)N([C@@H](C)CO)C[C@@H](C)[C@H](CN(C)CC1CC1)O2, the activity change was 1.75% (inactive). For Cc1ccc(S(=O)(=O)N(C)C[C@H]2OCCCC[C@H](C)Oc3ccc(NC(=O)Cc4ccccc4)cc3C(=O)N([C@@H](C)CO)C[C@@H]2C)cc1, the activity change was -81.9% (active). In the case of COc1ccccc1NC(=O)N1C[C@H]2[C@@H](c3ccccc31)[C@@H](CO)N2C(=O)C1CCCC1, the activity change is reported as -11.4% (inactive). With COCC(=O)N1CCC2(CC1)CN(C(=O)Nc1ccccc1F)[C@@H](CO)c1c2c2ccc(OC)cc2n1C the activity change was -32.4% (inactive). For O=C(C[C@H]1CC[C@H]2[C@@H](COC[C@@H](O)CN2CC2CCOCC2)O1)NCc1ccc(Cl)cc1, the activity change was -4.66% (inactive). In the case of C[C@H](CO)N1C[C@H](C)[C@H](CN(C)S(C)(=O)=O)Oc2ncc(C3=CCCC3)cc2C1=O, the activity change is reported as 25.5% (inactive). For C[C@@H]1CN([C@@H](C)CO)C(=O)c2cccc(NC(=O)Nc3ccccc3)c2O[C@H]1CN(C)Cc1ccccc1, the activity change was -14.5% (inactive). In the case of CCC(=O)N(C)C[C@H]1Oc2cc(/C=C/c3ccccc3)ccc2S(=O)(=O)N([C@H](C)CO)C[C@@H]1C, the activity change is reported as -32.1% (inactive). In the case of COc1ccc(S(=O)(=O)N2CCCCN3[C@@H](CO)[C@@H](c4ccc(C#CCC(C)C)cc4)[C@@H]3C2)cc1, the activity change is reported as -87.6% (active). For Cc1ccc(S(=O)(=O)Nc2ccc3c(c2)C(=O)N([C@@H](C)CO)C[C@@H](C)[C@@H](CN(C)Cc2ccc(C(=O)Nc4ccccc4N)cc2)O3)cc1, the activity change was -61.1% (inactive). With COc1ccc(NC(=O)Nc2cccc3c2O[C@@H](CN(C)C(=O)NC(C)C)[C@H](C)CN([C@H](C)CO)C3=O)cc1 the activity change was -26.3% (inactive). For COc1ccc(NC(=O)Nc2ccc3c(c2)C(=O)N([C@H](C)CO)C[C@H](C)[C@@H](CN(C)C(=O)Nc2ccc(OC)cc2)OCCCC[C@H](C)O3)cc1, the activity change was -22.2% (inactive). For O=C(Nc1cc(F)ccc1F)N1CC(=O)N2[C@H](CO)[C@@H](c3ccc(-c4cccnc4)cc3)[C@@H]2C1, the activity change was -15.2% (inactive). With C[C@@H]1CN([C@@H](C)CO)C(=O)c2c(c3ccccc3n2C)-c2ccccc2CO[C@@H]1CN(C)S(=O)(=O)c1ccc(F)cc1 the activity change was -60.8% (inactive). For CO[C@H]1CN(C)C(=O)c2ccc(NC(=O)C3CC3)cc2OC[C@H](C)N(C(=O)CN2CCOCC2)C[C@@H]1C, the activity change was 26.1% (inactive). In the case of O=C(NC[C@@H]1[C@H](c2ccccc2)[C@H](CO)N1CC1CCCC1)c1cccnc1, the activity change is reported as -5.05% (inactive). In the case of C[C@H]1CCCCO[C@@H](CN(C)Cc2ccc(C(F)(F)F)cc2)[C@@H](C)CN([C@@H](C)CO)C(=O)c2cc(NC(=O)Nc3ccccc3)ccc2O1, the activity change is reported as -74.7% (inactive). For COc1ccc2c3c([nH]c2c1)[C@@H](CO)N(C(=O)c1ccc(F)cc1)CC31CCN(C(=O)Nc2ccc(F)cc2)CC1, the activity change was -75.4% (inactive). For COc1ccc2c3c([nH]c2c1)[C@H](CO)N(CC1CC1)CC31CN(C(=O)Nc2cccc(F)c2)C1, the activity change was -49.9% (inactive). With COc1ccc(NC(=O)N(C)C[C@H]2Oc3c(NC(=O)NC(C)C)cccc3C(=O)N([C@@H](C)CO)C[C@H]2C)cc1 the activity change was -84.2% (active). With C[C@H]1CN([C@@H](C)CO)C(=O)c2ccccc2-c2ccccc2CO[C@H]1CN(C)Cc1ccc(-c2ccccc2)cc1 the activity change was -88.6% (active). With Cc1ccccc1-c1ccc2c(c1)O[C@H](CN(C)Cc1ccc(C(=O)O)cc1)[C@@H](C)CN([C@H](C)CO)S2(=O)=O the activity change was -8.07% (inactive). With C[C@H](CO)N1C[C@H](C)[C@H](CN(C)S(C)(=O)=O)Oc2c(NC(=O)c3ccc(-c4nccs4)cc3)cccc2C1=O the activity change was -3.36% (inactive). With C[C@H]1CN([C@@H](C)CO)C(=O)c2cccc(NC(=O)CCCCCC(=O)Nc3ccccc3N)c2O[C@@H]1CN(C)CC1CCCCC1 the activity change was -83.5% (active). In the case of COc1cccc(S(=O)(=O)Nc2ccc3c(c2)[C@H]2C[C@H](CC(=O)O)O[C@H](CO)[C@H]2O3)c1, the activity change is reported as 19% (inactive). With CCCNC(=O)Nc1ccc2c(c1)C(=O)N(C)C[C@@H](OC)[C@@H](C)CN(Cc1ccccn1)[C@@H](C)CO2 the activity change was -2.2% (inactive). For O=C(NC1CCC1)[C@H]1[C@H](CO)[C@H]2Cn3c(ccc(-c4ccccc4)c3=O)[C@@H]1N2Cc1cocn1, the activity change was 10.7% (inactive). With Cn1cnc(S(=O)(=O)NC[C@@H]2CC[C@@H]3[C@@H](CN3Cc3nccs3)O2)c1 the activity change was 28.5% (inactive). For C[C@@H]1CCCCO[C@@H](CN(C)S(=O)(=O)c2cn(C)cn2)[C@@H](C)CN([C@@H](C)CO)C(=O)c2cc(NC(=O)Nc3ccc(C(F)(F)F)cc3)ccc2O1, the activity change was -75.5% (inactive). For O=C(C1CCCC1)N1CC(=O)N2[C@@H](CO)[C@@H](c3ccc(-c4cccnc4)cc3)[C@@H]2C1, the activity change was -20.4% (inactive). In the case of O=C(C1CCCC1)N1CC(=O)N2[C@H](C1)[C@@H](c1ccc(-c3cccnc3)cc1)[C@@H]2CO, the activity change is reported as -88.2% (active). In the case of O=C(Cc1cccnc1)N1CC(=O)N2[C@@H](CO)[C@H](c3ccc(C#CC4CC4)cc3)[C@@H]2C1, the activity change is reported as -6.96% (inactive). For CN(C)CC#Cc1ccc([C@@H]2[C@H](CO)N3C(=O)CN(C(=O)Cc4cccnc4)C[C@@H]23)cc1, the activity change was -85.1% (active). In the case of O=C(c1ccccc1F)N1CC(=O)N2[C@H](CO)[C@H](c3ccc(-c4cccnc4)cc3)[C@H]2C1, the activity change is reported as -85.7% (active). With O=C(c1ccccc1F)N1CC(=O)N2[C@H](CO)[C@@H](c3ccc(-c4cccnc4)cc3)[C@H]2C1 the activity change was 21.6% (inactive). For O=C(c1cccnc1)N1CC(=O)N2[C@H](CO)[C@H](c3ccc(-c4cccnc4)cc3)[C@@H]2C1, the activity change was 25.3% (inactive). In the case of O=C(Cc1cccnc1)N1CC(=O)N2[C@H](CO)[C@H](c3ccc(C#CC4CCCC4)cc3)[C@@H]2C1, the activity change is reported as -26.7% (inactive). In the case of O=C(c1ccccc1F)N1CC(=O)N2[C@H](C1)[C@H](c1ccc(-c3ccc(F)cc3)cc1)[C@@H]2CO, the activity change is reported as -63.7% (inactive). With CO[C@@H]1CN(C)C(=O)c2ccc(NC(=O)Nc3cc(Cl)cc(Cl)c3)cc2OC[C@H](C)NC[C@H]1C the activity change was -84.1% (active). For C[C@H]1CCCCO[C@@H](CN(C)C(=O)Nc2ccccc2)[C@@H](C)CN([C@@H](C)CO)C(=O)c2cc(NC(=O)Nc3ccc(F)cc3)ccc2O1, the activity change was -17.9% (inactive). With Cc1ccc(S(=O)(=O)Nc2ccc3c(c2)CC(=O)N([C@H](C)CO)C[C@@H](C)[C@H](CN(C)Cc2ccc(C(F)(F)F)cc2)O3)cc1 the activity change was 32% (inactive). In the case of CCC(=O)N1CCC2(CC1)CN(Cc1cccc(OC)c1)[C@@H](CO)c1[nH]c3cc(OC)ccc3c12, the activity change is reported as -89.5% (active). With Cc1noc(C)c1NC(=O)N(C)C[C@@H]1Oc2c(NC(=O)CCCCCC(=O)Nc3ccccc3N)cccc2C(=O)N([C@H](C)CO)C[C@@H]1C the activity change was 20.3% (inactive). In the case of Cc1cc(C(=O)Nc2cccc3c2O[C@@H](CN(C)Cc2ccncc2)[C@@H](C)CN([C@@H](C)CO)C3=O)n(C)n1, the activity change is reported as 6.17% (inactive). In the case of C[C@@H]1CN([C@@H](C)CO)C(=O)c2cccc(NS(=O)(=O)c3cccs3)c2O[C@H]1CN(C)Cc1ccncc1, the activity change is reported as 28.4% (inactive). With Cc1noc(C)c1S(=O)(=O)Nc1ccc2c(c1)C(=O)N([C@@H](C)CO)C[C@@H](C)[C@H](CN(C)C(=O)Nc1cccc3ccccc13)O2 the activity change was 16.8% (inactive). In the case of CC(C)NC(=O)Nc1ccc2c(c1)C(=O)N([C@@H](C)CO)C[C@@H](C)[C@H](CN(C)Cc1ccc(Cl)c(Cl)c1)OCCCC[C@H](C)O2, the activity change is reported as -77.6% (inactive). For Cc1ccc(S(=O)(=O)Nc2ccc3c(c2)C(=O)N([C@@H](C)CO)C[C@@H](C)[C@H](CN(C)Cc2ccc(Cl)c(Cl)c2)OCCCC[C@@H](C)O3)cc1, the activity change was -43.2% (inactive). In the case of COc1ccc2c3c([nH]c2c1)[C@@H](CO)N(Cc1ccccc1OC)CC31CCN(C)CC1, the activity change is reported as 35.1% (inactive). For O=C(C[C@H]1CC[C@H]2NC[C@@H](O)COC[C@@H]2O1)NCCN1CCCC1, the activity change was 9.89% (inactive). In the case of COc1ccc2c3c(n(C)c2c1)[C@@H](CO)N(C(=O)NC1CCCC1)CC31CCN(C(C)=O)CC1, the activity change is reported as -2.48% (inactive). With C[C@@H]1CN([C@H](C)CO)S(=O)(=O)c2ccc(C#Cc3ccccc3F)cc2O[C@@H]1CN(C)C(=O)c1ccc2c(c1)OCO2 the activity change was -67% (inactive).
